Screens from PubChem.
nsP2pro inh – Primary qHTS for inhibitors of NSP2Pro chikungunya virus (CHIKV) | Polyprotein P1234 (Chikungunya virus (strain S27-African prototype)), Q8JUX6 | Potency, µM (series often up to 24.9 µM), without a hit: at the highest dose activity change, negative = inhibition, actives largely listed as inhibitors | actives 1.1% (n = 31,000) | FRET peptide cleavage, nsP2pro, fluorescence 1 h; also: nearly all actives have a fitted effect of over 60% in size
Target sequence (Q8JUX6 whole entry, looked up): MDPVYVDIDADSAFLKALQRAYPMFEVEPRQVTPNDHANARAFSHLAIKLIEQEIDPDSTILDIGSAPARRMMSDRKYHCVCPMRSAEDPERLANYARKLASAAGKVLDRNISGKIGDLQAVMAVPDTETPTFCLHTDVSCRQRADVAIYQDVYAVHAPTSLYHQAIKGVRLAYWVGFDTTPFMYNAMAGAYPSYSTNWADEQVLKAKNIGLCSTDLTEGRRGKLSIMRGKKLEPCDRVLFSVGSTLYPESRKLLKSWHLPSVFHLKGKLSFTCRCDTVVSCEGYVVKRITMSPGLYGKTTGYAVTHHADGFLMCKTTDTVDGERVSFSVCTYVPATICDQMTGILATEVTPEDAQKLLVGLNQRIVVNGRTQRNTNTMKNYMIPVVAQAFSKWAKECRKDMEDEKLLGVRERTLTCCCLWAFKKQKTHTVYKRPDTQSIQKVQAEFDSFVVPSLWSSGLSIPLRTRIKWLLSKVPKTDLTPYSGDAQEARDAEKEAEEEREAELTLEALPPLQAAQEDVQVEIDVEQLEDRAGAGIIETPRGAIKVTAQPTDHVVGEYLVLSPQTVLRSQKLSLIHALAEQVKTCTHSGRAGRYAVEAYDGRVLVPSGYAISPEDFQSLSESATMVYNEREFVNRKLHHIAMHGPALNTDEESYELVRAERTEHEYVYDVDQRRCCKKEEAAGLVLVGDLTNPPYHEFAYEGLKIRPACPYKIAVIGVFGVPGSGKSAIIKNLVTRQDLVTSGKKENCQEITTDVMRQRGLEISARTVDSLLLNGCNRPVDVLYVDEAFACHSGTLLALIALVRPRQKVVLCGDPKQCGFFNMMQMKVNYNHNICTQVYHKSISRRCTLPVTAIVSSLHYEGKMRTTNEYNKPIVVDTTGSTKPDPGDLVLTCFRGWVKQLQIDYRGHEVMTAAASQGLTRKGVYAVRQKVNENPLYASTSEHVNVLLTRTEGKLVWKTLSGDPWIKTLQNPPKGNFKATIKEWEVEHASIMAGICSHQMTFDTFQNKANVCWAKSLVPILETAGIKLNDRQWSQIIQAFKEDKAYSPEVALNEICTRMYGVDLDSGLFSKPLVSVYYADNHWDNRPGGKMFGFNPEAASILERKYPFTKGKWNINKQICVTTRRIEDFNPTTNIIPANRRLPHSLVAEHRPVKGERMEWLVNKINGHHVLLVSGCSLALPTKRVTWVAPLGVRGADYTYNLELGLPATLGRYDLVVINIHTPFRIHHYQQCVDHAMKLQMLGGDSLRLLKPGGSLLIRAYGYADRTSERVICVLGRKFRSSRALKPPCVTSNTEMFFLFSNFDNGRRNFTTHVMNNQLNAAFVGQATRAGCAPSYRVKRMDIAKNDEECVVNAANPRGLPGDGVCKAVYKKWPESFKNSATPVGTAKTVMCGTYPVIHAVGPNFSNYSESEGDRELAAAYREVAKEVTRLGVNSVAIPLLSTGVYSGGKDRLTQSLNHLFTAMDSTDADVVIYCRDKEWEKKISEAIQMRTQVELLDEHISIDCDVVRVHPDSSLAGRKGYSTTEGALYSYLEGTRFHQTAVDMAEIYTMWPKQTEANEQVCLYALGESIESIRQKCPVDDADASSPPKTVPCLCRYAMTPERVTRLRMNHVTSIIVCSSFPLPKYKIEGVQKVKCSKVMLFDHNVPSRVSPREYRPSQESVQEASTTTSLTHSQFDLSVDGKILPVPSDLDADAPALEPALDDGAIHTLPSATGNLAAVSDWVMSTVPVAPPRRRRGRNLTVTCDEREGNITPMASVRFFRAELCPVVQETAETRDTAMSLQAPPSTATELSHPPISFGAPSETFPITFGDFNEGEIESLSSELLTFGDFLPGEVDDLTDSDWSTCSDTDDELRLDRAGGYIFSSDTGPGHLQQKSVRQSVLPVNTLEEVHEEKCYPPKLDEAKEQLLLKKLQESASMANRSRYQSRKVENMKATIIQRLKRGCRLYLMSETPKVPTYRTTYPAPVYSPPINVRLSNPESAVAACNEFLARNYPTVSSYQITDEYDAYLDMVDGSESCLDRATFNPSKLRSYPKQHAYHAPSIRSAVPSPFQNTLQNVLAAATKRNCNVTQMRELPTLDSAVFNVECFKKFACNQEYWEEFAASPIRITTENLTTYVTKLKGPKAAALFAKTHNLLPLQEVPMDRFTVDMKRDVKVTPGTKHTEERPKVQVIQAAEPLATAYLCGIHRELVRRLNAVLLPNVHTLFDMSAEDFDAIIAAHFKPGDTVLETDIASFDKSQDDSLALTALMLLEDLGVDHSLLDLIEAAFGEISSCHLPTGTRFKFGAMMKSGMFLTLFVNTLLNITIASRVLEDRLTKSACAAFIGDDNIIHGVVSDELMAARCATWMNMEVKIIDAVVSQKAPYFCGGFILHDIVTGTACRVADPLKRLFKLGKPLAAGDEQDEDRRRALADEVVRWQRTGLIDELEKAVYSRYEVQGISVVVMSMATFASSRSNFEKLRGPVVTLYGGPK
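Purified recombinant nsP2pro (150 nM final) in 10 mM Tris-HCl pH 8.0 with 0.01% Tween 20 was preincubated 15 min at room temperature with compound (7 concentrations, up to 25 uM). FRET peptide 2 substrate (2.5 uM final) was then added; fluorescence was read after 1 h.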
CHIKV nsP2 cell – Secondary cell base assay for inhibitors of NSP2Pro Chikungunya virus (CHIKV); actives 10% (n = 450); Potency, µM (doses to about 51.1 µM), for the others: at the highest dose activity change, negative = inhibition, hits mostly inhibitors; cell-based CHIKV nsP2 protease reporter assay; shares compounds with nsP2pro inh; also: nearly all actives have a fitted effect of over 70% in size
NSP2 full ctr – Selectivity profile for inhibitors of NSP2Pro chikungunya virus (CHIKV): Full length NSP2 enzyme counterscreen (CHIKV-NSP2). shares compounds with nsP2pro inh. Full-length CHIKV NSP2 protease enzymatic counterscreen. Potency, µM (top dose mostly 50.7 µM), for inactives: at the top dose activity change, negative = inhibition, most hits filed as inhibitors. actives 39% (n = 410); also: nearly all actives have a fitted effect of over 65% in size
Furin counter – Selectivity profile for inhibitors of NSP2Pro chikungunya virus (CHIKV): Human furin counterscreen | shares compounds with nsP2pro inh | Recombinant human furin enzymatic counterscreen, fluorogenic substrate | Potency, µM (doses to about 50.6 µM), without a hit: top-dose activity change, negative = inhibition, actives largely listed as inhibitors | actives 6% (n = 410) | AID 1964102, 2024
nsP2 NS23 pep – Selectivity profile for inhibitors of NSP2Pro chikungunya virus (CHIKV): Endogenous NS2/3 peptide Counterscreen. AID 1964103, 2024. actives 34% (n = 410). Purified CHIKV nsP2 protease, endogenous NS2/3 peptide cleavage. shares compounds with nsP2pro inh. Potency, µM (highest dose often 51 µM), for inactives: at the highest dose activity change, negative = inhibition, hits mostly inhibitors; also: nearly all actives have a fitted effect of over 55% in size
Papain counter – Selectivity profile for inhibitors of NSP2Pro chikungunya virus (CHIKV): Papain Counterscreen; shares compounds with nsP2pro inh; purified papain protease activity, enzymatic inhibition; Potency, µM (highest dose often 51 µM), inactives show at the top dose activity change, negative = inhibition, most hits filed as inhibitors; actives 5% (n = 410)
nsP2pro confirm – Confirmatory qHTS for inhibitors of NSP2Pro chikungunya virus (CHIKV). shares compounds with nsP2pro inh. CHIKV nsP2 protease enzymatic activity, qHTS. Potency, µM (highest dose often 25.5 µM), inactives show top-dose activity change, negative = inhibition, actives largely listed as inhibitors. actives 43% (n = 410). AID 1964105, 2024; also: nearly all actives have a fitted effect of over 75% in size
HCV NS3 4A cs – Selectivity profile for inhibitors of NSP2Pro chikungunya virus (CHIKV): NS34A-HCV Counterscreen; shares compounds with nsP2pro inh; actives 20% (n = 410); AID 1964106, 2024; HCV NS3/4A protease biochemical counterscreen; Potency, µM (series often up to 50.9 µM), most hits filed as inhibitors; also: nearly all actives have a fitted effect of over 55% in size
Numbers without * were called inactive; i = inactive; ? = inconclusive; [ ] = dose if it differs, or a comment. This is one part of a sample in which hits are shown more often than they occur. Calls follow the shape of the full dose curve. % is scaled to controls: 0 for no effect and ±100 for the full control effect; potency is read from the fitted curve at half-maximal effect.

SMILES	nsP2pro inh	others
CS(=O)(=O)c1ccc([C@@H](CC2CCCC2)C(=O)Nc2cnccn2)cc1Cl	-4.2%
CCOc1ccc(NC(=O)NCCCN2CCN(c3ccc(OC)cc3)CC2)cc1	-11.5%
CCOC(=O)NNc1nncc2ccccc12	6.9%
COc1cc(-c2nc(Nc3ccc(F)c(F)c3)c3ccccc3n2)c(F)cn1	3.1%
Cc1ccc2nc(NC(=O)c3cccn(Cc4ccccc4F)c3=O)sc2c1	-13.5%
COc1cc(NS(=O)(=O)c2cccc([N+](=O)[O-])c2)c2ncccc2c1	106.5%
CC(C)c1ccccc1-c1nccc(NCc2ccc(-c3ccnc(C(F)(F)F)c3)cc2)n1	-7.4%
Cc1cc(C)nc(NC(=S)N2CCN(c3nc4ccccc4o3)CC2)c1	i
O=C(c1cccs1)c1nonc1C(=O)c1cccs1	i
O=C(CN1C(=O)N/C(=C\c2cn(-c3cccc(C(=O)O)c3)cn2)C1=O)Nc1ccccc1Cl	-7.3%
CN(c1ccccc1)c1ccc2ncn(C3CC3)c(=O)c2n1	-3.6%[39.2 µM]
C=C1C(=O)OC2C1CCC1(C)C(O)CCC(=C)C21 (stereo unspecified)	61.5%
COc1cccc(C(=O)Nc2ccc3nc(N4CCC(C)CC4)cc(C)c3c2)c1	7.7%
CNc1nc2c(s1)C(c1ccc(Cl)cc1)CC(=O)N2 (stereo unspecified)	3.16µM*	CHIKV nsP2 cell=46.3%;NSP2 full ctr=2.91µM*;Furin counter=-10.4%;nsP2 NS23 pep=8.19µM*;Papain counter=23.4%;nsP2pro confirm=5.65µM*;HCV NS3 4A cs=i
O[C@@H]1C[C@@H](c2nnc3n2CCN(C2CCCCC2)C3)N(Cc2cccnc2)C1	-21.9%
CC(=O)Nc1ccccc1	-2.0%
Cc1cc(C)nc(NC(=S)N2CCN(c3ccc4ccccc4n3)CC2)c1	-1.8%
O=C(c1ccccc1OCC1CCCN(Cc2nccs2)C1)N1CCCC1 (stereo unspecified)	-8.7%
COC(=O)c1cc(CN2CCN(C(=N)N)CC2)cc(C(=O)N2CCN(C(=O)c3ccc(C(=N)N)cc3)CC2)c1	?	CHIKV nsP2 cell=-4.1%;NSP2 full ctr=14.6µM*;Furin counter=9.19µM*;nsP2 NS23 pep=?;Papain counter=?;nsP2pro confirm=?;HCV NS3 4A cs=i
CCOC(=O)c1c2c3c(cccc3[nH]c1=O)C(=O)c1ccccc1-2	?	CHIKV nsP2 cell=6.0%;NSP2 full ctr=3.8%;Furin counter=-3.6%;nsP2 NS23 pep=i;Papain counter=-15.4%;nsP2pro confirm=7.0%;HCV NS3 4A cs=i
Cc1noc(C)c1CN1CCOC[C@H](O)C1	i
O=C(Nc1ccccc1)Nc1ccc2n(c1=O)C[C@H]1C[C@@H]2CN(C(=O)c2ccccc2)C1	-18.8%[39.2 µM]
Cc1cnc(C2CCOCC2)n1CC1CCN(C(=O)c2cccnc2)CC1	-4.1%
Cc1cccc(C(=O)N2CC[C@H]3C(=O)NCCCCCCN(Cc4ccncc4)[C@@H]3C2)c1	-14.0%
Cc1cc(C)cc(NC(=O)CSc2nc3sc4c(c3c(=O)[nH]2)CCCC4)c1	-21.1%
SMILES	nsP2pro inh	others
COc1ccc(-c2cc3nc4c(c(=O)n3[nH]2)CN(C(=O)CN(C)S(=O)(=O)c2cnc[nH]2)CC4)cc1	i
N#CC1=C2SCN(C3CCCCC3)CN2C(=O)CC1c1ccc(Br)cc1 (stereo unspecified)	-0.5%
Cc1ccc(C2=NN(CC(=O)N(C)C(C)c3ccco3)C(=O)C2)cc1 (stereo unspecified)	-6.1%
Cc1ccc(OCCn2c(CCNC(=O)NC3CCCCC3)nc3ccccc32)cc1	-15.8%
COc1ccc(CNS(=O)(=O)c2cc3c(cc2C)N(C)CCO3)cc1	-19.6%
COc1cccc(-c2nc(-c3ccc(C(=O)O)cc3)no2)c1	i
COc1ccc(/C=C(\C)C2Nc3cccc4cccc(c34)N2)cc1	i
CC1(C)SCCN(S(=O)(=O)c2ccc(OCC#CCO)cc2)[C@H]1C(=O)NO	?	CHIKV nsP2 cell=-13.2%;NSP2 full ctr=?;Furin counter=-2.5%;nsP2 NS23 pep=2.3%;Papain counter=-3.1%;nsP2pro confirm=?;HCV NS3 4A cs=i
COCC(=O)N1CC(C(=O)NCc2ccncc2)C2(CCOCC2)C1 (stereo unspecified)	i
O=C1c2ccccc2NC(c2ccc(-c3ccc(F)cc3)o2)N1O (stereo unspecified)	-4.3%
CSCCC(C=O)NC(=O)C(CC(C)C)NC(=O)C(CC(C)C)NC(C)=O (stereo unspecified)	-21.7%
O=c1c(NS(=O)(=O)Cc2ccccc2)ccc2n1C[C@H]1C[C@@H]2CN(S(=O)(=O)c2ccccc2)C1	?	CHIKV nsP2 cell=5.6%;NSP2 full ctr=?;Furin counter=-4.7%;nsP2 NS23 pep=?;Papain counter=-3.5%;nsP2pro confirm=?;HCV NS3 4A cs=?
O=C1Nc2ccccc2/C1=C/c1cc(O)ccc1O	7.85µM*	CHIKV nsP2 cell=?;NSP2 full ctr=?;Furin counter=?;nsP2 NS23 pep=23.1µM*;Papain counter=-11.5%;nsP2pro confirm=7.98µM*;HCV NS3 4A cs=10.3µM*
